From PubChem BioAssay (NCI)
About 79,000 compounds went through this panel and 15% of them were active in at least one assay; those are over-represented in the sample as a whole. Activity calls are given as the source filed them. No stated cut-off is given here; in the data, active means growth inhibition above about 70%; inactive means the rest.

How the values were obtained:
[1] = NCI Yeast Anticancer Drug Screen. Data for the rad50 strain (AID 155);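 further: 0% = growth of vehicle-only cultures of the same strain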; conditions: S. cerevisiae rad50 strain growth inhibition; at 50.0 µM; hits give high values
In short: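 DNA repair mutant yeast, compound exposure, growth read-out; inhibition is taken relative to vehicle.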

[2] = NCI Yeast Anticancer Drug Screen. Data for the mec2-1 strain (AID 157); conditions: S. cerevisiae mec2-1 strain, at 50.0 µM, hits give high values
In short: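 Cells of the genetically defined mec2-1 yeast strain are incubated with test compound. Inhibition of growth is calculated against vehicle-treated controls.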

[3] = NCI Yeast Anticancer Drug Screen. Data for the sgs1 mgt1 strain (AID 161);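 further: 0% = growth of cultures given vehicle only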; conditions: S. cerevisiae sgs1 mgt1 strain, at 50.0 µM, hits give high values
In short: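 Mutant yeast exposed to compound; growth scored against vehicle-only wells.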

[4] = NCI Yeast Anticancer Drug Screen. Data for the cln2 rad14 strain (AID 165);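 further: 0% = growth equal to vehicle treated cultures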; conditions: S. cerevisiae cln2 rad14 strain, at 50.0 µM, hits give high values
In short: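 The screen exposed genetically defined yeast (cln2 rad14) to test compounds and scored growth inhibition relative to vehicle-treated controls.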

[5] = NCI Yeast Anticancer Drug Screen. Data for the bub3 strain (AID 167); conditions: S. cerevisiae bub3 mutant strain, at 50.0 µM, hits give high values
In short: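 In this screen, a yeast mutant lacking normal mitotic checkpoint function is challenged with compound. Relative growth versus vehicle gives the inhibition value.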

[6] = NCI Yeast Anticancer Drug Screen. Data for the mlh1 rad18 strain (AID 175); conditions: S. cerevisiae mlh1 rad18 strain growth inhibition; at 50.0 µM; hits give high values
In short: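 Compound-treated yeast growth, normalised to vehicle controls. Strain bears defined DNA repair mutations.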

Measured: growth inhibition

CC(C)(C)OP(O)(=S)OC(C)(C)C
inactive: [1] 14.5% | [2] 13.2% | [3] 15.8% | [4] 15.2% | [5] 16.1% | [6] 9.55%

CC(=O)[O][Hg][c]1cc[c]([Hg])s1
active: [1] 99.5% | [2] 99.3% | [3] 99.5% | [4] 99.3% | [5] 99% | [6] 99.2%

COC(=O)C1(O)c2ccccc2N=C2C1CCN2C (configuration not stated)
inactive: [1] 15.1% | [2] -11.4% | [3] -8.85% | [4] 6.4% | [5] 6.3% | [6] 16.9%

CN1CCC[N+](C)=C1c1ccc(N(C)C)cc1
inactive: [1] -22.7% | [2] -12.3% | [3] -4.5% | [4] -14.2% | [5] -10.1% | [6] -7.15%

CC([NH-])C[NH-].CC([NH-])C[NH-].[Cl-].[Cl-].[Co+3].[O-][Cl+3]([O-])([O-])O (configuration not stated)
inactive: [1] 37.5% | [2] 12.6% | [3] 40.5% | [4] 25.6% | [5] 16.9% | [6] 1.6%

N[C@@H]1CCCC[C@@H]1N.O=P([O-])([O-])CN(CP(=O)([O-])[O-])CP(=O)([O-])[O-].[Pt+2]
inactive: [1] -5.05% | [2] -6.4% | [3] -10.2% | [4] 14.9% | [5] -0.1% | [6] -21.1%

CS(=O)(=O)Oc1c(Cl)cc(S(=O)(=O)F)cc1Cl
inactive: [1] 66.2% | [4] 45.6% | [5] 53.5% | [6] 40.1%
active: [2] 75% | [3] 82.8%

COC(=O)CN(CCCl)P1(=O)OCCCN1CCCl (configuration not stated)
inactive: [1] -17.4% | [2] -1.1% | [3] -5.5% | [4] 0.2% | [5] 10.3% | [6] -4.8%

NC(CSSCC(N)C(=O)c1ccccc1)C(=O)c1ccccc1 (configuration not stated)
inactive: [1] 23.9% | [2] 0.8% | [3] 9.3% | [4] 6% | [5] 6.55% | [6] 4.35%

O=C(NCC(O)CO)c1cc(N(CCCl)CCCl)c([N+](=O)[O-])cc1[N+](=O)[O-] (configuration not stated)
inactive: [1] 3.8% | [2] -35.9% | [3] -10.5% | [4] -63.6% | [5] -10.4% | [6] 6.35%

CCc1ccccc1[N+](=O)[O-]
inactive: [1] 27.2% | [2] 28.7% | [3] 3.8% | [4] 4.65% | [5] 6.45% | [6] 21.2%

S=C(Nc1ccccc1)N1CC1
inactive: [1] -7.85% | [2] -22.3% | [3] -19.9% | [4] -11.9% | [5] -6.15% | [6] -17.4%

COc1ccc2c3c1OC1C(OC)(OC)C=C[C@@]4(Br)[C@@H](C2)N(CC2CC2)CC[C@]314 (some centres not stated)
inactive: [1] 34.1% | [2] 5.6% | [3] -35.1% | [4] -8.55% | [5] -9.9% | [6] -44.6%

CCN1CC2CCC1C2 (configuration not stated)
inactive: [1] 5.2% | [2] -3.05% | [3] -14.5% | [4] 5.5% | [5] 3.7% | [6] 4.35%

CCCCCCCCCCC(=O)O
inactive: [1] 0.25% | [2] -2.2% | [3] 24.9% | [4] -4.65% | [5] -15.4% | [6] 15.2%

O=[As](O)(O)c1cccc(O)c1
inactive: [1] -6.8% | [2] -7.25% | [3] -8.65% | [4] 3.7% | [5] 9.25% | [6] -16.1%

Cc1cc(C)c(C#N)c(SSC(Cl)(Cl)Cl)n1
inactive: [1] 5.75% | [2] 18.9% | [3] 59.2% | [4] 15.1% | [5] 61.9% | [6] 40.9%

CN(C)P(=O)(N(C)C)N1CCCCC1
inactive: [1] -6.35% | [2] -10.2% | [3] 0.3% | [4] -22% | [5] -23.6% | [6] -4.3%

Cc1c(Cl)cc([N+](=O)[O-])c(O)c1[N+](=O)[O-]
inactive: [1] 6.1% | [2] -1.45% | [3] 5% | [4] 30.7% | [5] 26.1% | [6] 7.85%

NNc1ccc([N+](=O)[O-])cc1
inactive: [1] 23.9% | [2] 26.3% | [3] 40.9% | [4] -10.3% | [5] 54.9% | [6] 51.6%

CCC(O)C[As](=O)(O)c1ccccc1OC (configuration not stated)
inactive: [1] 5.75% | [2] 20.2% | [3] 2% | [4] -1.6% | [5] 18.1% | [6] -1.65%

Cn1cnnc1N
inactive: [1] 5.4% | [2] 5.7% | [3] 6.3% | [4] 4.4% | [5] 13.2% | [6] 4.35%

Cc1ccc(S(=O)(=O)OCCN2CC2)cc1
inactive: [1] -12% | [2] -12.2% | [3] -13.6% | [4] -23.2% | [5] -17.4% | [6] -12.7%

CN1CN(c2ccccc2)C2(CCN(CCCCCCF)CC2)C1=O
inactive: [1] -5.55% | [2] -15.9% | [3] -19.4% | [4] -0.15% | [5] -5.95% | [6] 16.4%

CCCOP1(=O)C=C(C)C(Cl)=C(C)C1 (configuration not stated)
inactive: [1] 33.5% | [2] -4.6% | [3] 20% | [4] -1.45% | [5] -14.7% | [6] 34.8%

C[C@]12CCC(=O)C[C@@H]1CC[C@@H]1[C@@H]2CC[C@]2(C)[C@@H](OC(=O)N(CCCl)N=O)CC[C@@H]12
inactive: [1] 36.8% | [2] 33.8% | [3] 24.5% | [4] 55.2% | [5] 29.9% | [6] 60.1%

CCC1(CNC(=O)CN)C(=O)NC(=O)NC1=O
inactive: [1] -14.8% | [2] -0.85% | [3] -4.4% | [4] 27.4% | [5] 2.7% | [6] 21.6%

N=C(N)N.[O]=[Cr](=[O])([OH])[OH]
inactive: [1] 29.4% | [2] -39.9% | [3] 37.5% | [4] 10.6% | [5] 26.8% | [6] 30.6%

CCCCCCCCSP(SCCCCCCCC)SCCCCCCCC
inactive: [1] -11.8% | [2] -0.1% | [3] -25.3% | [4] 2.7% | [5] 1.25% | [6] 0.9%

O=N[O-].O=N[O-].[NH2-].[NH2-].[NH2-].[NH2-].[Ni]
inactive: [1] 0.55% | [2] 7% | [3] 19.6% | [4] -48.7% | [5] -14.8% | [6] 13.3%

c1ccc(C[N+]23CN4CN(CN(C4)C2)C3)cc1
inactive: [1] 9.5% | [2] -20% | [3] -7.6% | [4] 8.65% | [5] -18.2% | [6] -6.5%

CN(C)C1(c2ccc3ccccc3c2)CSC1
inactive: [1] -0.4% | [2] -16.6% | [3] 0.55% | [4] -16.2% | [5] -29.8% | [6] 2.25%

Cc1cccc(NC2=NCCO2)c1Cl
inactive: [1] -20.4% | [2] -25.8% | [3] -11% | [4] 24.9% | [5] -9.3% | [6] -27.3%

Nc1ccc2c(c1)Cc1cc(N)ccc1-2
inactive: [1] 60.2% | [2] 15.3% | [3] 57% | [4] -3.75% | [5] 37% | [6] 12.1%

CCCCOP(=O)(Cc1ccccc1)Oc1ccccc1 (configuration not stated)
active: [1] 73%
inactive: [2] 32% | [3] 68.8% | [4] 50.4% | [5] 35.3% | [6] 27.6%

Cc1ccc(S(=O)(=O)N/N=C(\CCN2CCCC2)CC(c2ccccc2)c2c(O)c3ccccc3oc2=O)cc1 (configuration not stated)
inactive: [1] 14.6% | [2] 9.1% | [3] 20.8% | [4] 21.8% | [5] 9.95% | [6] 17.6%

C[N+](C)(C)CC1CCC/C1=N/O (configuration not stated)
inactive: [1] 44.8% | [2] 13.4% | [3] -0.5% | [4] 9.95% | [5] 26.8% | [6] 34.9%
